Sm TGR inh – blocks Schistosoma mansoni thioredoxin glutathione reductase. Q962Y6. purified TGR, DTNB reduction, TNB absorbance 405 nm. Potency, µM (highest dose often 114 µM), without a hit: top-dose activity change, negative = inhibition, usual class: inhibitors. 360,000 compounds, 3% hits; note: potency is the fitted concentration of half-maximal effect; % is set by controls: 0 for no effect and ±100 for the full control effect; nearly all actives have a fitted effect of over 60% in size
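First, TGR (20 nM dispensed) and NADPH were mixed with compound. Second, a 15 min room-temperature incubation followed. Third, further NADPH and then DTNB were added to start the reaction. Finally, TNB absorbance was monitored kinetically.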
Shiga toxin inh – blocks Shiga toxin action in Vero cells; Vero cells, Shiga toxin protein synthesis inhibition reporter; 290,000 compounds, 9.2% hits; inhibition, % at 38.7 µM; AID 2315; in the data active = inhibition mostly above about 28%, no sharp cut-off; inactive = mostly below about 43%; note: 0% is about no effect
Giardia FBPA inh – inhibitors of Giardia lamblia fructose-1,6-bisphosphate aldolase; 290,000 compounds, 0.71% hits; Potency, µM (doses to about 59.6 µM), inactives show at the highest dose activity, negative = inhibition, most hits filed as inhibitors; purified Giardia FBPA; note: potency is the fitted concentration of half-maximal effect; % is set by controls: 0 for no effect and ±100 for the full control effect; nearly all actives have a fitted effect of over 55% in size
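Giardia FBPA (40 nM reagent) was preincubated 10 min at RT with compound (up to 57.5 uM final), then substrate plus GAPDH/TPI/NAD/arsenate coupling system with diaphorase/resazurin was added; resorufin fluorescence (525/598 nm) was read after 20 min.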
Cycloheximide cs – counter-screen hit for Shiga toxin inhibitors, cycloheximide | 300,000 compounds, 12% hits | max response, % | cell reporter, cycloheximide protein synthesis inhibition counterscreen; in the data active = max response mostly above about 13%, no sharp cut-off; inactive = mostly below about 14%; note: read at 38.3 µM for the half of the compounds with a filed dose; 0% is about no effect
TbPYK inhibitor – T. brucei pyruvate kinase inhibition; TbPYK enzyme, Kinase-Glo Plus ATP luminescence, 45 min; Potency, µM (doses to about 76.8 µM), inactives show at the top dose activity, negative = inhibition, hits mostly inhibitors; 410,000 compounds, 0.12% hits; note: potency is the fitted concentration of half-maximal effect; % is set by controls: 0 for no effect and ±100 for the full control effect; nearly all actives have a fitted effect of over 50% in size
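ADP (130 uM final) triggers the TbPYK reaction after compound addition; incubation is 45 min at room temperature. Kinase-Glo Plus is then added and luminescence imaged. Normalized data are fitted to concentration-effect curves.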
LmPK inhibitor – blocks Leishmania mexicana pyruvate kinase activity. 290,000 compounds, 0.37% hits. Q27686. purified LmPK, Kinase-Glo ATP luminescence, 1 h. AID 1721. Potency, µM (highest dose often 57.5 µM), inactives show at the highest dose activity change, negative = inhibition, hits mostly inhibitors; note: potency is the fitted concentration of half-maximal effect; % is set by controls: 0 for no effect and ±100 for the full control effect
Target sequence (Q27686 whole entry, looked up): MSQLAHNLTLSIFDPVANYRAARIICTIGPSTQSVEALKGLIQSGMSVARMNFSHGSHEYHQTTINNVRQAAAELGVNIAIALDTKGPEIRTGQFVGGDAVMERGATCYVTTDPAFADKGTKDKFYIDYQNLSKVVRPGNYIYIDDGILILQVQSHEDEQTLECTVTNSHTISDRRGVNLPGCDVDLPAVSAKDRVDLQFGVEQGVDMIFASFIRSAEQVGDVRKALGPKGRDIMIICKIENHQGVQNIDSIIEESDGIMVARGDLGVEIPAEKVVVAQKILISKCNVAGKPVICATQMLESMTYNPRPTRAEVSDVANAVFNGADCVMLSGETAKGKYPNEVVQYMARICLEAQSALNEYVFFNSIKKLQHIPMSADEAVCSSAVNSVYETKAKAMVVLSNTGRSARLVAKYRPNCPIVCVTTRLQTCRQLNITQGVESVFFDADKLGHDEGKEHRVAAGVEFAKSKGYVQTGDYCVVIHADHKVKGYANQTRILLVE
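Purified LmPK (0.1 nM) converted ADP (0.1 mM) to ATP with PEP (0.5 mM) in imidazole buffer pH 7.2 with KCl and MgCl2, 1 h at room temperature. ATP was read by Kinase-Glo luminescence; data normalized to uninhibited and no-enzyme controls.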
* hit, by the source's call; ? = inconclusive; nt = no result given; ! = not active in a repeat; [ ] = remark or other dose. Only a selection was taken, and hits are over-represented in it overall. Unless noted, calls come from the whole dose curve; as a rule, active = well fitted curve in the direction sought with a large enough effect; inconclusive = small, poorly fitted or top-dose-only effect, or another doubt; inactive = no such curve, though single readings can be large; an effect the other way counts as inactive or inconclusive.

SMILES | Sm TGR inh | Shiga toxin inh | Giardia FBPA inh | Cycloheximide cs | TbPYK inhibitor | LmPK inhibitor
O=C(N/N=C/c1ccoc1)c1cc(Br)ccc1O | 0% | 57 | -29% | 31* | -11% | -1%
Cn1nc(-c2ccccc2F)c2cc(C(=O)N3CCN(c4ccccc4F)CC3)sc21 | -3% | nt | nt | nt | 0% | nt
CN(Cc1cc(-c2ccccc2)on1)C(=O)c1cc(COc2c(F)cccc2F)on1 | 3% | 70* | -2% | 42* | 2% | 3%
COc1ccc(O)c(-c2c(-c3ccc(Cl)cc3)n[nH]c2C)c1 | 50µM* | 47 | ? | -1 | -22% | -15%
O=C(NCc1ccc(F)cc1)C1CCN(S(=O)(=O)c2ccc3c(c2)CCCN3C(=O)C2CCC2)CC1 | 4% | nt | nt | nt | 3% | nt
O=C1/C(=C/c2cccnc2)SC(=S)N1N1CCOCC1 | 2.8µM* | 4 | 3% | 1 | 1% | 4%
COc1ccccc1N1CCN(S(=O)(=O)c2ccc(-c3ccno3)cc2OC)CC1 | -7% | nt | nt | nt | 0% | nt
Cc1ccc(O)c(C2=Nc3ccccc3N=C(c3ccco3)C2)c1 | 4% | 23 | 0% | 24* | 7% | -2%
COc1ccc(NC(=O)c2ccc(-n3nc(C)cc3C)cc2)cc1OC | 8% | -10 | 0% | 2 | 5% | -1%
O=C(Nc1ccccc1N1CCCC1)c1ccc([N+](=O)[O-])o1 | -33% | 41* | nt | 36* | 0% | -3%
O=C(NCC1CCCO1)c1cc2ccccc2nc1Cl (stereo not drawn) | 7% | 76* | 9% | 28* | 2% | -3%
Cc1cccc(C)c1NC(=O)COC(=O)c1ccc([N+](=O)[O-])o1 | 3% | -5 | -25% | -4 | -2% | 0%
COc1ccc(C(=O)/C=C/c2ccc(N(C)C)cc2)c(OC)c1 | 4% | 30 | 7% | 26* | 0% | 1%
C/C(CC(=O)Nc1ccccc1C(F)(F)F)=N\NC(=O)c1cnccn1 | nt | nt | nt | nt | -1% | nt
Cc1cccc(NC(=O)CCOc2ccccc2)c1C | 3% | 1 | 1% | 9 | -5% | 4%
CCCn1c(=O)c(C(=O)Nc2ccccc2)c(O)c2ccccc21 | 0% | 16 | 1% | -1 | -5% | -2%
COc1cccc2c1C(=O)c1c(O)c3c(c(O)c1C2=O)C[C@@](O)(C(C)=O)C[C@@H]3O[C@H]1C[C@H](N)[C@H](O)[C@H](C)O1 | -9% | 42*! | ? | 5 | 0% | -20%
O=C(O)COCC(=O)Nc1ccc2c(c1)ncn2CCc1ccccc1 | -22% | -6 | -21% | -3 | 2% | 2%
CC(=O)NN1C(=O)/C(=C/c2ccc(C(C)C)cc2)SC1=S | -16% | 19 | -3% | 16* | -5% | 2%
Cn1ncc(Cl)c1C(=O)Nc1ccc2c(c1)CCC2 | 0% | 77* | 2% | 44* | -5% | -7%
O=C(c1ccc(O)cc1)c1ccc(Cl)cc1 | 3% | 36 | 0% | 21* | 0% | 5%
COc1ccc(/C=N/n2cc(-c3ccccc3)nc2N)cc1 | -18% | 43* | 2% | 28* | 5% | -2%
CCCOc1ccc(N2C(=O)CC(SCC(N)C(=O)OCC)C2=O)cc1 (stereo not drawn) | ? | -4 | ? | 0 | -1% | -5%
C=CCNC(=S)Nc1ccc(C)cc1[N+](=O)[O-] | 40µM* | 26 | -16% | 15 | 2% | -4%
O=C(Cn1cc(SCc2ccc(C(F)(F)F)cc2)c2ccccc21)N1CCCC1 | 7% | nt | nt | nt | ? | nt
SMILES | Sm TGR inh | Shiga toxin inh | Giardia FBPA inh | Cycloheximide cs | TbPYK inhibitor | LmPK inhibitor
CCc1ccc(NC(=O)c2noc3c2CCCCC3)cc1 | -7% | 85* | 3% | 23* | -6% | -1%
COc1ccc(N2C(=O)/C(=C\c3ccco3)N=C2SCC(=O)N(C(C)C)C(C)C)cc1Cl | ? | 2 | -23% | 10 | 4% | 3%
c1ccc(CSc2nnc(-c3ccccn3)n2-c2ccccc2)cc1 | 6% | -7 | 2% | 1 | -11% | 6%
O=C1CCC(C(=O)N2CCCCO2)CN1CCc1ccc(Cl)cc1 (stereo not drawn) | -31% | 20 | nt | 20* | 9% | 1%
O=C(COC(=O)CNS(=O)(=O)c1cccc(Br)c1)NC(=O)Nc1ccc2c(c1)OCCO2 | 2% | 63* | 0% | 35* | 1% | 1%
OC(C#CCN1CCOCC1)c1cccs1 (stereo not drawn) | 28µM* | -6 | -4% | 37* | -5% | -2%
COc1ccccc1NC(=O)c1cc2c(=O)oc3ccc(C)cc3c2s1 | 0% | nt | nt | nt | 0% | nt
Cc1cc(C)c2c(c1)/C(=N/NC(=O)c1ccc(O)cc1)CCC2 | 1% | 36* | -1% | 22* | -4% | 4%
CC(=O)Nc1cccc(NC(=S)Nc2cccc3ccccc23)c1 | ? | 84* | nt | 44* | 1% | -18%
O=C(NC1CCCC1)c1cc(-c2cccc(Cl)c2)on1 | 3% | 131* | 6% | 37* | -3% | -6%
Nc1ccc(S(=O)(=O)NN=CC=Cc2ccccc2[N+](=O)[O-])cc1 | nt | nt | nt | nt | -3% | nt
O=C(Nc1cccc(C(=O)N2CCCCCC2)c1)c1ccco1 | -2% | -2 | 6% | 10* | -8% | -8%
O=C(N/N=C/c1ccc(O)cc1)c1cc(-c2ccc3c(c2)OCO3)n[nH]1 | 0% | 33 | 6% | 9 | 5% | 1%
COC(=O)c1ccc(NC(=O)c2c(Br)cnn2C)cc1 | 14µM* | 26 | -24% | -2 | ? | 2%
Cc1ccc(CSc2nnc(-c3ccccn3)n2C)cc1 | 2% | 94* | -17% | 24* | 7% | -11%
Cc1ccc2oc(-c3ccc(Cl)c(NC(=O)c4ccc(OC(C)C)cc4)c3)nc2c1 | 5% | nt | nt | nt | -3% | nt
CN(CC(=O)Nc1ccccc1Br)C(=O)CCC1CCCC1 | -14% | 45* | nt | 57* | 0% | -6%
CCN1/C(=C2\C(=O)N(C)C(=S)N2C)C=Cc2ccccc21 | 0% | 11 | -19% | -4 | ? | ?
COc1ccccc1CNC(=O)c1ccc2c(c1)CCN2S(=O)(=O)c1ccc(Cl)cc1 | 5% | nt | nt | nt | -6% | nt
CC(Cc1ccccn1)NC(=O)c1ccc(OC2CCN(CCc3ccccc3)CC2)cc1 (stereo not drawn) | -35% | 47* | 7% | 29* | -4% | -3%
O=C(COc1ccc(Cl)cc1Cl)Nc1ccc(CN2CCOCC2)cc1 | -6% | -2 | 12% | -1 | 0% | -6%
O=C(c1cc2cc(Br)ccc2o1)N1CCCCC1 | -1% | 92* | -10% | 38* | -5% | -11%
CCOc1cc(CNc2cccc3[nH]c(C)nc23)ccc1OC | -28% | -13 | ? | -3 | -7% | 7%
Cc1cc(C(=O)COc2ccc(F)cc2Br)c(C)n1C1CC1 | -10% | nt | nt | nt | 2% | nt
O=C(Nc1cccc(F)c1)Nc1cccc(Cl)c1 | -3% | nt | 6% | 28* | -1% | -2%
